What all share (test): NCI-60 one-dose screen, 48 h (100 = growth as untreated, 0 = no growth, -100 = all killed)
Common to all, as to conditions: 10 µM

Assay [1] has as its system RPMI-8226 leukemia.
The test system of assay [2] is OVCAR-8 ovarian.
The subject of assay [3] is OVCAR-5 ovarian.
In assay [4] the test system is OVCAR-4 ovarian.
Assay [5] concerns SK-OV-3 ovarian.
Assay [6] deals with OVCAR-3 ovarian.
Assay [7] has as its system HS 578T breast.
For assay [8], the system named is NCI/ADR-RES ovarian.
In assay [9] the test system is IGROV1 ovarian.

About 83,000 compounds went through this panel and 20% of them were active in at least one assay; those are over-represented in the sample as a whole.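 Note: values are percent growth. 100 is the growth of untreated cells, values between 100 and 0 indicate rising inhibition; between -100 and 0 indicates cell death.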 Unmarked numbers belong to inactive results. The source made the active and inactive calls. How the source made its calls: active means growth percent below 10; inactive means the rest.

Turning to `CSc1nc(S(C)(=O)=O)nc2[nH]c(=O)[nH]c12`, the growth in assay [1] is 123%; in assay [2] it was 108%; in [3] it was 96.3%; in [4], 117%; in assay [5], 115%; in assay [6], 115%. Also, the growth in assay [7] was 111%; in assay [8], 110%.

In the case of `Cc1ccc(NCCN(C)CC(C)O)c2c(=O)c3ccccc3sc12` (stereo not given), the growth in assay [1] is 19%; in assay [2] it was 33.9%; in assay [3], 61.8%; in [4] it was 59.9%; in [5], 54.9%; in assay [9] it was 38.4%. Moreover, the figures for the growth in assay [6], in assay [7] and in assay [8] were 66.7%, 55.2% and 44.7%, respectively.

On to `O=C(NCCCNS(=O)(=O)c1ccc(Cl)cc1)Nc1ccc(-n2cc(-c3ccncc3)c(-c3ccc(Cl)c(O)c3)n2)cc1`, for which the growth in assay [1] is 18.7%; in [2] it was 36%; in assay [3], 70.8%; in [4] it was 44.2%; in assay [5], 68.8%; in assay [9], 62%. The growth in assay [6] was 50%; in [7] it was 40.9%; in [8] it was 76.8%.

For the molecule `C=CCNCCN1C(=O)c2ccc3c4c(ccc(c24)C1=O)C(=O)N(CCNCC=C)C3=O`, the growth is 13.5% in assay [1]; -24% (active) in assay [2]; -52% (active) in [3]; -97.5% (active) in assay [4]; -38.6% (active) in assay [5]; -22.5% (active) in assay [6]. In addition, the growth in assay [7] was 1.35% (active); in assay [8], -12.9% (active).

Take `CC(C1=C(CN(C(=O)Cc2cn(-c3ccccc3)nc2-c2ccc(Cl)cc2)C(C)C)Cc2ccccc21)c1ccccn1` (stereo not given): the growth in assay [1] was 36.5%; in [2] it was 81.7%; in assay [3] it was 85%; in [4], 54.8%; in assay [5] it was 65.4%; in assay [6] it was 62.4%. Further, the growth in assay [7] was 80.7%; in assay [8], 61.1%.

For `CC(=O)Nc1ccc2c(c1)C(=O)c1cccc(C(=O)O)c1-2`, the growth in [1] is 105%; in [2], 106%; in [3], 103%; in assay [4], 108%; in assay [5], 108%; in [9] it was 135%. In addition, the growth is 118% in assay [6], 109% in [7] and 107% in assay [8].

Take `C[C@@H](C[C@H](CCO)c1ccccc1)c1ccc2ccccc2c1`: the growth in [1] was -18.8% (active); in assay [2], -39% (active); in assay [3], -69% (active); in assay [4], -81% (active); in [5], 23.8%; in [9], -54.5% (active). Further, the growth in [6] was -88% (active); in assay [7], -9.29% (active); in assay [8], -60.5% (active).

Turning to `CCCCN1C(=O)CC(SC2CC(=O)N(CCCC)C2=O)C1=O` (stereo not given), the growth in [1] is 100%; in [2], 108%; in [3] it was 108%; in assay [4] it was 109%; in [5], 111%; in [6], 106%. In addition, the results for the growth in assay [7] and in [8] were 103% and 111%, respectively.

As to `COc1cc(C)ccc1Oc1nc(Nc2ccc(N3CCOCC3)cc2)ncc1NC(=O)Nc1cc(C(F)(F)F)cc(C(F)(F)F)c1`, the growth in assay [1] is 61.9%; in [2] it was 44.3%; in [3], 106%; in [4] it was 66.3%; in assay [5], 101%; in assay [9], 64%. The growth is 51.9% in assay [6], 43.6% in assay [7] and 46.6% in assay [8].

For the molecule `COc1ccc(-c2onc(N)c2-c2cc(OC)c3c(c2)OCO3)cc1`, the growth in [1] is 26.7%; in assay [2] it was 39.3%; in [3], 51.3%; in [4], 61.9%; in [5] it was 38.7%; in [9] it was 41.5%. The growth in [6] is -1.21% (active); in [7], 33.8%; in [8], -10.2% (active).

As to `CCOC(=O)c1cc(C(=O)c2cc(OC)cc(OC)c2)n2nc(C)ccc12`, the growth is 29.7% in assay [2]; 59.6% in assay [3]; 56.6% in assay [4]; 6.35% (active) in assay [5]; 44.8% in assay [9]; 1.01% (active) in [6]. For the same molecule, the growth in assay [7] is 36.4%; in assay [8], 19.5%.

Consider `COc1ccc(-c2nn(-c3cccc(Cl)c3)cc2-c2c(C#N)c(N)n(N)c(=O)c2C#N)cc1`, for which the growth in assay [2] is 73.3%; in [3], 84.4%; in [4] it was 89.3%; in [5], 95%; in assay [6], 72.4%; in assay [7] it was 58.2%. Also, in assay [8], the growth is 90.4%.

For `Cc1nn(-c2ccccc2)c2nc(Cl)c(C=O)c(-c3ccccc3)c12`, the growth in assay [2] is 99.9%; in assay [3], 99.8%; in assay [4] it was 102%; in [5], 116%; in [6] it was 106%; in assay [7] it was 112%. The growth in assay [8] was 82.8%.

`CC1(C)N=C(N)N=C(N)N1c1cccc(C#N)c1`: the growth in assay [2] is 33.8%; in assay [3], 51%; in [4] it was 97.3%; in assay [5], 82.9%; in [9], 42.6%; in assay [6], 60.7%. The figures for the growth in assay [7] and in [8] were 88.2% and 75%, respectively.

In the case of `COc1ccc(-c2csc(NC(=O)c3ccc(Cc4n[nH]c(=O)c5cccnc45)cc3)n2)cc1`, the growth in [1] is 82.6%; in assay [2], 93.8%; in [4], 94.5%; in assay [5], 95.1%; in assay [9] it was 75.4%; in assay [6], 103%. For the same molecule, the growth was 99.1% in [7] and 94.1% in assay [8].

Turning to `Nc1ccc(-c2cccs2)cc1NC(=O)c1ccc(CCCC(=O)Nc2ccc(C3CC3N)cc2)cc1` (stereo not given), the growth in assay [2] was 44.9%; in assay [3] it was 86.2%; in assay [4], 93%; in assay [5] it was 68%; in [9], 80.9%; in assay [7] it was 75.5%. The growth in [8] was 87.5%.

As for `O=c1c(Br)ccc(Br)cc1Br`, the growth in assay [1] was -51.2% (active); in [3], 4.49% (active); in assay [4], -92.8% (active); in assay [5] it was 112%; in assay [6], -94.8% (active); in assay [7], 43.4%. The growth in [8] is -15.3% (active).

In the case of `CCCCCCCCCCCC[n+]1c(C)cc(N)c2ccccc21`, the growth was 3.24% (active) in [2]; 31.7% in assay [3]; 15.1% in assay [4]; -2.73% (active) in [5]; 18% in assay [6]; 53.3% in assay [8].

Turning to `Nc1cc(Br)c(-c2nn3c(CCC(=O)c4nc5ccccc5[nH]4)nnc3s2)c(Br)c1`, the growth in assay [1] was 85.1%; in [2] it was 96.5%; in assay [5], 113%; in assay [9], 101%; in [7], 90%; in [8] it was 97.3%.

Take `Cc1cn(-c2cccc(NC(=O)c3ccc(C)c(Nc4nccc(-c5cccnc5)n4)c3)c2)cn1`: the growth was 0.284% (active) in [2]; 41.3% in assay [3]; -58.1% (active) in [4]; -54.2% (active) in assay [5]; -11.7% (active) in assay [9]; -33.7% (active) in assay [6]. Also, the growth in assay [7] was -8.85% (active); in assay [8], 7.25% (active).

In the case of `Fc1ccc(C(c2ccc(F)cc2)C(Cl)Cl)cc1`, the growth in assay [1] is 97.3%; in assay [2] it was 101%; in [4] it was 105%; in [6], 105%; in [8], 107%.

Regarding `CC(=O)COc1ccc(Cl)cc1Cl`, the growth was 86.7% in [1]; 107% in [2]; 112% in assay [3]; 116% in [4]; 122% in assay [5]; 120% in [6]. The growth in [7] was 117%; in assay [8] it was 111%.

For `Nc1cc(-c2ccc(Cl)cc2)nn1-c1nc2ccccc2nc1Cc1ccccc1`, the growth in [2] is 91.2%; in [5] it was 96.7%; in assay [9], 94.9%; in assay [8], 87.5%.

On to `CN1CCc2c(sc3nc4n(-c5ccc(Cl)cc5)cnn4c(=O)c23)C1`, for which the growth in assay [2] is 100%; in assay [3] it was 105%; in assay [4], 111%; in assay [5], 91.4%; in [9], 95.3%; in assay [6] it was 101%. Moreover, the growth is 115% in [7] and 104% in assay [8].

In the case of `CCOC(=O)c1sc2ncnc(Nc3ccc4c(cnn4C(=O)Nc4ccccc4)c3)c2c1C`, the growth in assay [2] was 51.7%; in [3], 98.9%; in assay [4], -1.84% (active); in [5], 73.2%; in assay [9], 87.1%; in [6] it was 67.8%. Moreover, the growth in assay [7] is 41.6%; in assay [8] it was 49.2%.

On to `COCCn1cc(-c2nc(-c3cccnc3)cs2)c2cc(F)ccc21`, for which the growth is 102% in [2]; 92.7% in assay [3]; 95.6% in assay [4]; 7.36% (active) in assay [5]; 110% in assay [9]; 94.1% in assay [6]. For the same molecule, the values for the growth in [7] and in assay [8] were 98.6% and 86%, respectively.

Turning to `O=C1OC(C(Cl)(Cl)Cl)OC1C(Cl)(Cl)Cl` (stereo not given), the growth in assay [1] was 104%; in assay [2], 104%; in assay [3] it was 105%; in assay [4], 113%; in [6], 109%; in [7], 117%. Besides, the growth in assay [8] was 108%.

As to `CN(C)c1ccc(/C=N/NC(=O)c2cccc3ccccc23)c(Cl)c1`, the growth in assay [1] was 7.96% (active); in [2], 36.5%; in assay [3] it was 58.1%; in [4] it was 50.9%; in assay [9] it was 46.1%; in assay [6], -17.4% (active). For the same molecule, the results for the growth in assay [7] and in [8] were 42.2% and -9.37% (active), respectively.

`O=C(CCn1cnc2c(cc(-c3ccccc3)n2-c2ccccc2)c1=O)Nc1ccc(F)cc1`: the growth in assay [2] was 54%; in assay [3], 85.8%; in assay [5], 64.6%; in assay [9], 81.3%; in assay [6], 76.7%; in [7], 63.1%. In assay [8], the growth is 55.1%.

As for `Cc1cc(=O)n2nnc3cc(C(F)(F)F)ccc3n12`, the growth was 107% in assay [1]; 111% in assay [2]; 121% in assay [3]; 116% in assay [4]; 114% in assay [6]; 117% in [7]. Also, the growth in [8] is 110%.

Take `COC(=O)CC[C@@H](C)[C@H]1CC[C@H]2[C@@H]3CC[C@@H]4C[C@H](O)CC[C@]4(C)[C@H]3C[C@H](O)[C@]12C`: the growth in [1] was 68.4%; in assay [2] it was 103%; in assay [3] it was 109%; in assay [4] it was 110%; in assay [5], 111%; in assay [6] it was 102%. For the same molecule, the figures for the growth in [7] and in assay [8] were 114% and 106%, respectively.

With `Cc1ccc(C(SCC(N)C(=O)O)(c2ccc(C)cc2)c2ccc(C)cc2)cc1` (stereo not given), the growth in [1] was -36.6% (active); in assay [2] it was 7.22% (active); in [3], 38.6%; in assay [4] it was 47.8%; in assay [5], 26%; in assay [6], -42.6% (active). Further, the growth in [7] is -15.3% (active); in [8] it was 57.8%.

Regarding `COc1ccc2c(c1)C(CC(=O)NN)CCC2` (stereo not given), the growth was 113% in [1]; 99.1% in [2]; 100% in [3]; 110% in assay [4]; 115% in assay [5]; 112% in assay [6]. For the same molecule, the growth in assay [7] is 102%; in assay [8], 108%.

`CCOC(=O)CSc1nc(-c2cc(OC)ccc2OC)cc(-c2ccc(OC)cc2)c1C#N`: the growth was 82.4% in assay [2]; 97.3% in [3]; 101% in [4]; 85% in assay [5]; 55.4% in assay [9]; 95.4% in assay [6]. Besides, the growth was 90.2% in assay [7] and 81.6% in [8].
